# Marburg entry inh: blocks Marburg virus binding to or entry into cells; AID 540276; hit rate 1.8% among 300,000; Marburg virus pseudotyped entry inhibition, cell reporter; Potency, µM (top dose mostly 37.8 µM), for inactives: at the highest dose activity change, negative = inhibition, usual class: inhibitors; calls by dose curve; tested in HEK293 cells; also: potency is read from the fitted curve at half-maximal effect; % is scaled to controls: 0 for no effect and ±100 for the full control effect
# HCV inhibitor: blocks hepatitis C virus | Potency, µM (highest dose often 41.8 µM), without a hit: top-dose activity change, negative = inhibition, hits mostly inhibitors | AID 651820 | hit rate 3.4% among 340,000 | Huh7.5.1 HCVcc-Cre infection, luciferase reporter, 44 h; active = well fitted inhibition curve with a large enough effect; inconclusive = small, poorly fitted or top-dose-only effect, or another doubt; inactive = no such curve, though single readings can be large or run the other way; also: potency is read from the fitted curve at half-maximal effect; % is scaled to controls: 0 for no effect and ±100 for the full control effect
#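 Infectious HCVcc-Cre (~0.5 moi) was added to cells just after compound, with cells seeded 4 h earlier at 1,000 per well. Luciferase activity after 44 h culture reported infection; substrate was incubated 15 min at room temperature before reading.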
# SARS PLP yeast: blocks SARS-CoV papain-like protease in a yeast assay; hit rate 0.19% among 330,000; Potency, µM (doses to about 32.9 µM), for the others: top-dose activity, positive = growth rescue, actives largely listed as activators; S. cerevisiae expressing SARS-CoV PLpro, growth rescue; calls by dose curve; also: potency is read from the fitted curve at half-maximal effect; 0% is about no effect; nearly all actives have a fitted effect of over 55% in size
# HCMV inh: inhibitors of human cytomegalovirus. activity change, negative = inhibition, % at 57.5 µM. HFF cells, HCMV-luciferase reporter, 72 h; active compounds read low. hit rate 4.5% among 410,000; in the data active = activity change below about -60%; inconclusive = no clear call, values can overlap the other calls; inactive = above about -39%; also: % is scaled to controls: 0 for no effect and ±100 for the full control effect
#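 Two-dose cell screen: HFF monolayers treated with compounds and infected with luciferase-expressing HCMV at 1 PFU/cell, 72 h at 37C, then lysed for luciferase measurement.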
# Lassa entry inh: Lassa virus entry inhibition; AID 540256; Potency, µM (highest dose often 37.9 µM), for inactives: at the top dose activity change, negative = inhibition, actives largely listed as inhibitors; Lassa virus pseudotype entry inhibition, cell reporter; hit rate 1.2% among 300,000; calls by dose curve; tested in HEK293 cells; also: potency is read from the fitted curve at half-maximal effect; % is scaled to controls: 0 for no effect and ±100 for the full control effect; nearly all actives have a fitted effect of over 50% in size
# FMDV inh: antivirals against foot and mouth disease virus. hit rate 1.2% among 410,000. FMDV antiviral cell-based qHTS. Potency, µM (series often up to 57.9 µM), for the others: at the top dose activity change, negative = inhibition, actives largely listed as inhibitors. AID 1159524; calls by dose curve; tested in HEK293T cells; also: read-out not given here; potency is read from the fitted curve at half-maximal effect; % is scaled to controls: 0 for no effect and ±100 for the full control effect; nearly all actives have a fitted effect of over 45% in size
# Starred values were filed as active, the others as inactive; ? = inconclusive; / = no result given; + = active, no number; ! = a repeat was not active; [ ] = another dose, or the depositor's remark. Compounds with a hit are over-represented: about 8% of the library has one in this group of screens.
SMILES,Marburg entry inh,HCV inhibitor,SARS PLP yeast,HCMV inh,Lassa entry inh,FMDV inh
Cc1ccc2nc(-c3ccc(O)cc3)oc2c1,5.62µM*,4.1%,-11.8%,91.7,?,12.6µM*
Cc1cccc(C(=O)N2CCNC(=O)C2CC(=O)Nc2ccc(F)cc2)c1 (stereo not drawn),-22.4%[46.1 µM],/,/,8.1,-4.1%[46.1 µM],-26.5%
O=C(c1ccc(F)cc1)c1cc2ccc(O)cc2oc1=O,?,24.1%,-4.6%,-6.4,8.3%[46.1 µM],9.2%
C#Cc1ccc(CN2CCC(C(=O)Nc3ccc(Oc4ccccc4)nc3)CC2)cc1,/,4.47µM*,17.6%,+,/,?
c1ccc2c(-c3c[nH]c4ccccc34)c3ccccc3nc2c1,?,?,-30.9%,-90.5*,-7.1%,-35.5%
COCCNCCOc1ccc(C)cc1[N+](=O)[O-],-13.5%[46.1 µM],-1.8%,5.2%,-25.8,-0.1%[46.1 µM],-8.5%
O=C(CN(c1cccc(C(F)(F)F)c1)S(=O)(=O)c1ccc(Cl)c([N+](=O)[O-])c1)NCc1ccccc1,23.1µM*,?,-3.6%,8.2,?,-19.1%
Cc1c(/C=C/C(=O)c2ccc(C(C)C)cc2)cnn1C,14.1%[46.1 µM],31.6µM*,0.2%,-87.1*,?,-1.2%
O=C1/C(=C/c2ccc3c(c2)OCO3)SC(=S)N1CCC(=O)N(CCO)c1ccccc1,/,/,/,-67.6*,/,-22.7%
COc1ccc(OCC(=O)NNC(=S)NC(=O)C2CC2)cc1,3.5%[46.1 µM],5.0%,0.0%,1.6,?,14.4%
Oc1c(I)cc(Cl)c2cccnc12,23.9%,?,-71.0%,30.8,-15.5%,-29.1%
CS(=O)(=O)N(CC(=O)NCC1CCCO1)c1ccc(F)c(Cl)c1 (stereo not drawn),0.0%,2.8%,7.8%,-60.4*,-11.5%,-13.8%
CC(/C=N/NC(=O)c1cc(-c2ccccc2)nc2ccccc12)=C\c1ccco1,?,-23.6%,-1.1%,-23.5,?,0.0%
CCCn1cc(SCC(=O)NCc2ccc3c(c2)OCO3)c2ccccc21,/,?,-5.5%,-1.1,/,7.6%
COc1ccccc1NC(=O)CN(C)S(=O)(=O)c1cc(C)ccc1OC,1.0%,-7.9%,-7.8%,-15.6,-2.8%,-2.0%
Cc1ccc(C)c(CN2C(=O)c3ccccc3S(=O)(=O)c3ccc(C(=O)N(C)C4CCCCC4)cc32)c1,?,/,/,-75.7*,-21.9%[46.1 µM],19.9%
Cc1c(C(=O)NCCc2ccncc2)cnn1-c1nccc(-c2ccccc2C(F)(F)F)n1,/,/,/,/,/,-20.1%
COC(=O)c1cc(NC(=O)/C=C/c2ccc3c(c2)OCO3)cc(C(=O)OC)c1,?,?,-0.6%,27.5,?,-10.4%
CCn1c(C)nc2cc(-c3nc4n(n3)Cc3ccccc3-4)ccc21,?,-25.1%,-32.8%,/,?,0.794µM*
Fc1ccc(-c2noc3nc(Oc4ccccc4F)ccc23)cc1,/,/,/,57.8,/,/
COc1ccc(C(=O)CC(SCC(NC(C)=O)C(=O)O)c2ccc(Cl)cc2)cc1OC (stereo not drawn),/,?,-3.3%,?,/,-16.7%
CCOc1ccc(CCNC(=O)CN2CCN(Cc3ccccc3F)C2=O)cc1OCC,?,11.2µM*,4.7%,-2.6,?,5.5%
O=C(O)c1ccc(Cl)c(S(=O)(=O)Nc2ccccc2N2CCOCC2)c1,27.9%[46.1 µM],7.0%,0.1%,-19.6,0.6%,-3.1%
Cc1cc(C)cc(NC(=O)Cn2nnc(C(=O)NCc3ccccc3Cl)c2N)c1,12.9%[46.1 µM],-2.5%,7.5%,-78.6*!,?,0.0%
O=C(c1cc(C2CC2)nn1-c1ccccc1)N1CCN(Cc2ccccc2)CC1,/,/,/,14.9,/,-19.5%
SMILES,Marburg entry inh,HCV inhibitor,SARS PLP yeast,HCMV inh,Lassa entry inh,FMDV inh
Fc1ccc(C[n+]2c(-c3ccccc3)cc(-c3ccccc3)cc2-c2ccccc2)cc1,/,10µM*,2.2%,-84.3*,/,0.0%
CCCCN1CC(COCc2ccccc2)Oc2cccc(Oc3ccccc3)c2S1(=O)=O (stereo not drawn),/,2.51µM*,/,0.7,?,13.7%
COc1ccc(CCNC(=O)c2ccc3c(c2)N(Cc2ccc(F)cc2)C(=O)c2ccccc2S3(=O)=O)cc1OC,10µM*,/,/,-24.1,-27.4%[46.1 µM],-0.9%
COc1ccc(S(=O)(=O)n2nc(-c3cc(OC)c(OC)c(OC)c3)cc2N)cc1OC,/,?,-23.1%,105.9,/,0.0%
O=C(COc1ccc(-n2ccnc2)cc1)Nc1cccc(Cl)c1,?,?,-6.3%,-64.4*,-1.3%,?
COc1ccc(C)cc1S(=O)(=O)N1CCCC(C(=O)N2CCN(c3ccccc3)CC2)C1 (stereo not drawn),/,?,-1.9%,-69.0*,/,?
C[N+]1=C(/C=N/O)CCCC1,2.4%,/,/,/,/,/
Cc1[nH]c2ccc(OC(F)(F)F)cc2c1CCNCc1ccc(Cl)cc1,?,?,-3.9%,-99.2*,?,-16.7%
CC(=O)Oc1cc(C(=O)OCC(=O)N2CCc3ccccc3C2)cc(OC(C)=O)c1OC(C)=O,?,-20.0%,-1.0%,-18.6,?,-1.7%
COc1ccccc1NC(=O)c1nc(SCc2ccc(F)cc2)ncc1Cl,4.3%[46.1 µM],/,/,17.9,24.4%[46.1 µM],-16.2%
C=CCn1c(SCC(=O)N2CCOCC2)nc2scc(-c3ccco3)c2c1=O,-13.4%,?,-3.2%,/,10.3µM*,-15.1%
Oc1ccc(Nc2ccnc3cc(Cl)ccc23)cc1,?,-1.5%,1.0%,-11.7,-12.4%[46.1 µM],23.8%
COc1cc(CN2CCc3nnc(C(NS(C)(=O)=O)C(C)C)n3CC2)ccc1F (stereo not drawn),/,/,/,/,/,-8.1%
CCc1noc(C)c1C(=O)Nc1nc(-c2ccc(OC)c(OC)c2)cs1,?,?,/,-25.5,?,17.8µM*
CCN1/C(=C/c2ccc3cc(C)ccc3[n+]2C)Sc2ccc3sccc3c21,/,?,-5.8%,-95.6*,/,-18.5%
O=C(NCc1ccc(C(F)(F)F)cc1)c1ccc(-c2ccc(F)c(F)c2)c2ccoc12,/,/,/,0.6,/,-24.1%
CN1CCN(C(=S)c2ccc(N(C)C)cc2)CC1,8.6%,-5.5%,5.8%,-108.2*,-9.4%,24.8%
CCc1ccc(-c2nc(C(N)=O)c3[nH]c(=O)n(-c4ccccc4OC)c3n2)cc1,/,?,2.5%,-98.3*,/,?
COc1ccc(NC(=O)c2cc(C(C)C)on2)c(OC)c1,/,-24.3%,-13.5%,-4.9,/,40.3%
N/C(=N\OC(=O)CC1CCCCC1)c1ccccn1,2.0%,6.1%,-0.5%,-60.5*,?,/
C[C@H](O)[C@@H]1C(=O)N2CCc3ccc(-c4ccccc4)cc3[C@@H]2C[C@@H]1N(C)C(=O)Nc1cc(Cl)cc(Cl)c1,/,11.2µM*,/,24.5,/,-25.0%
Cc1ccccc1N=C1SC(CC(=O)Nc2ccc3ccccc3c2)C(=O)N1Cc1ccccn1 (stereo not drawn),?,10µM*,7.6%,-7.9,16.4µM*,?
